The values that follow come from PubChem BioAssay.

SMILES strings stand for the structures.

Alpha-bungarotoxin (Bungarus multicinctus), sequence (P60615 whole entry, looked up): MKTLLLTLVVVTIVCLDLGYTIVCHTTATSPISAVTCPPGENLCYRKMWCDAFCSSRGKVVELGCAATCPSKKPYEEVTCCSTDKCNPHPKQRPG

The target of the first assay is Torsin-1A-interacting protein 1 (Homo sapiens) (UniProt Q5JTV8). As to the kind of experiment: compound microarray binding of lysate hLAP1 – cell lysate, small-molecule microarray, COS7 lysate, 635/667 nm fluorescence, primary screen (AID 1116). To be noted: 635 nm fluorescence, higher = more signal.
Torsin-1A-interacting protein 1 (Homo sapiens), sequence (Q5JTV8 whole entry, looked up): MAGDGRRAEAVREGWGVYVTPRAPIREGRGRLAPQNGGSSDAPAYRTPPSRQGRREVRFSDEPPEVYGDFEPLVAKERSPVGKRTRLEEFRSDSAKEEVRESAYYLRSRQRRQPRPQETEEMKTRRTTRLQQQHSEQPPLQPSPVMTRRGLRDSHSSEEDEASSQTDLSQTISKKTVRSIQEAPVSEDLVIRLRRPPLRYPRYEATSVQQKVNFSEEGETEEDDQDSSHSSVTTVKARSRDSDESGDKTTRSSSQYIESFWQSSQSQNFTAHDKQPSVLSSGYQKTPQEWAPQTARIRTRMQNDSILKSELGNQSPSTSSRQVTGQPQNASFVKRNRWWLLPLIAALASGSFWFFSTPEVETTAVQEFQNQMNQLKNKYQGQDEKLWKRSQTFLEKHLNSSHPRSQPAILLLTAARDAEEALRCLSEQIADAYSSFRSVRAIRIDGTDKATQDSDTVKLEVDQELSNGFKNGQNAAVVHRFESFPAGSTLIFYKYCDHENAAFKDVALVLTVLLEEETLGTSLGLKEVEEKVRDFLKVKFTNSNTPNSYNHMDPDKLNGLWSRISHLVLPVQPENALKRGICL
In the case of `COCCOC(=O)N1C(=O)[C@@]2(c3cc(C#CCCO)ccc31)[C@H](c1ccc(O)cc1)N1[C@H](c3ccccc3)[C@H](c3ccccc3)OC(=O)[C@H]1[C@@H]2C(=O)Nc1nc2ccccc2s1`, the composite z-score worked out at 0.234.
On the same count and under the same terms, to `COc1cc2c(cc1OC)CN(C(=O)[C@@H]1[C@H]3C(=O)O[C@H](c4ccccc4)[C@H](c4ccccc4)N3[C@H](c3ccccc3OCCO)[C@@]13C(=O)Nc1ccccc13)CC2` belongs -0.345; to `COc1ccc([Si](C)(C)[C@H]2[C@H](CCO)O[C@@]3(C(=O)N(Cc4ccc(N5CCCCC5=O)cc4)c4ccccc43)[C@@H]2C)cc1`, 0.643; to `CCCCO[C@H]1C[C@H]2C(Br)=C[C@@]1(CO)C(=O)[C@]21CO1`, -0.242.
Same read-out and setting: then `CCOC(=O)C[C@H]1[C@H](OC(=O)c2ccccc2-c2ccccc2)[C@@H](NC(=O)C2CCCCC2)c2cc(OCCCO)ccc2N1C(=O)c1ccccc1`, with 0.584; and `CO[C@H]1COC(=O)[C@H](C)NC(=O)CC=C[C@@H](C)[C@H](NS(=O)(=O)c2ccc(C)cc2)COC(=O)[C@@H](OCc2ccccc2)C=C[C@@H]1C`, with -0.141.
Same read-out and setting: then `CC(C)CNC(=O)[C@@]1(C)c2ccccc2C(=O)N(Cc2ccc(OC(F)(F)F)cc2)[C@H]1c1ccc(CO)cc1`, with 1.5; and `CC(C)C[C@@H]1NC(=O)[C@H]2C[C@@H](C(=O)NCCCCCC[N+](C)(C)C)[C@@H](c3ccc(O)cc3)N2C1=O`, with 0.418; and `C=CC[C@@]1(C(=O)NCC(O)CO)N=C(c2ccc(OCCCO)cc2)O[C@@H]1c1ccccc1CN=[N+]=[N-]` (stereo not given in full), with 2.6.

The next assay concerns the target Alpha-bungarotoxin (Bungarus multicinctus) (UniProt P60615). As to the kind of experiment: compounds binding labelled alpha-BTX control protein – biochemical, small-molecule microarray, Alexa647 label, 635/667 nm fluorescence, artefact control for SMM control protein annotation, profiling panel (AID 1117). To be noted: alpha-BTX-A647 binding fluorescence, higher = more signal.
The compound `COCCOC(=O)N1C(=O)[C@@]2(c3cc(C#CC4(O)CCCCCC4)ccc31)[C@H](C(=O)N1CCCCCCC1)[C@H]1C(=O)O[C@H](c3ccccc3)[C@H](c3ccccc3)N1[C@@H]2c1ccc(O)cc1` registered a composite z-score of 1.73.
As for `C=CCC(OC(C)=O)[C@@H]1[C@@H](N(Cc2cc3ccccc3o2)C(=O)Cc2ccc(F)cc2)c2cc(OCCCO)ccc2N1C(=O)c1ccc(-c2ccccc2)cc1` (stereo not given in full), the composite z-score amounted to 0.208.
`O=C(CS)NCCCCCNC(=O)[C@H]1C[C@H]2C(=O)N[C@@H](Cc3ccccc3)C(=O)N2[C@H]1c1ccc(O)cc1` displayed a composite z-score of 3.
Regarding `CO[C@H]1COC(=O)CC=C[C@@H](C)COC(=O)[C@@H](C)NC(=O)CC=C[C@@H]1C`, the composite z-score was -0.706.
Still for that read-out and setting: then `CCC(=O)[C@]12O[C@@]3([C@@H]4C(=O)OCC[C@@H]41)N(Cc1ccccc1)C(C)=C(C(=O)OC)[C@@H](c1ccccc1)N3C2=O`, with -0.621.
The same measure, in the same setting: to `C[C@]1(C(=O)NCCN2CCOCC2)c2ccccc2C(=O)N(Cc2ccccc2)[C@H]1c1ccc(CO)cc1` belongs 0.0519; to `CC[C@H]1C2=C3C(CC[C@H]4C(OC)OC[C@](C)([C@@H]34)N(C(=O)OC(C)(C)C)C2)C(CO)C1CO` (stereo not given in full), 1.33; to `O=C1c2ccccc2[C@@]2(Cc3ccccc3N(CC(F)(F)F)C2=O)[C@H](c2ccc(CO)cc2)N1C1CCCCC1`, -0.223.
Still for that read-out and setting: to `C=C(C(=O)CC[C@H](OC(=O)c1ccccc1-c1ccccc1C(=O)O)c1ccc(CO)o1)C(C)C` belongs 0.905; to `CC1=C([C@H](O)CCc2ccccc2)[C@H](CO)[C@@H]2C(=O)N(Cc3ccccc3)C(=O)[C@@H]2C1`, 1.71; to `O=C1O[C@H](c2ccccc2)[C@H](c2ccccc2)N2[C@H]1[C@@H](C(=O)NC[C@H](O)c1ccccc1)[C@]1(C(=O)Nc3ccc(C#CC4=CCCCC4)cc31)[C@H]2c1ccc(OCCO)cc1`, 1.38.
The compound `COc1cc(Cc2cc3c(c(CCc4ccccc4)n2)[Si](C(C)C)(C(C)C)OC3)cc(OC)c1OC` displayed a composite z-score of -0.044.
The same measure, in the same setting: then `CO[C@H]1O[C@H](CO)[C@@H](OC(=O)CCc2ccccc2)[C@@H]2OC(=O)[C@H](Cc3cccc(Br)c3)C/C=C/C[C@@H](Cc3cccc(Br)c3)C(=O)O[C@@H]12`, with 2.14.
`Cc1ccc(S[C@]2(C(=O)NCCCN(C)C)CC(=O)N(C3CCCCC3)[C@@H]2c2ccc(CO)cc2I)cc1`: the composite z-score was -0.693.
Compound `COC(=O)[C@@]1(Cc2ccccc2CN=[N+]=[N-])N=C(c2ccc(OCCCO)cc2)O[C@H]1c1ccccc1N=[N+]=[N-]` gave a composite z-score of 0.45.
The same measure, in the same setting: to `CO[C@@H]1COC(=O)[C@H](C)NC(=O)CC=C[C@@H](C)[C@H](OC)COC(=O)[C@H](C)NC(=O)CC=C[C@H]1C` belongs -0.59; to `COCCOC(=O)N1C(=O)[C@@]2(c3cc(C#CCNC(N)=O)ccc31)[C@H](c1ccc(OCCO)cc1)N1[C@H](c3ccccc3)[C@H](c3ccccc3)OC(=O)[C@H]1[C@@H]2C(=O)Nc1nc2ccccc2s1`, 1.37.
Same read-out and setting: to `C=CC[C@@]1(C(=O)N2CCOCC2)N=C(c2ccc(OCCCO)cc2)O[C@@H]1c1ccccc1` belongs 2.84; to `COc1cc2c(cc1OC)CN(C(=O)[C@H]1[C@@H]3C(=O)O[C@@H](c4ccccc4)[C@@H](c4ccccc4)N3[C@@H](c3ccc(O)cc3)[C@]13C(=O)Nc1ccc(C#CC4(O)CCCCCC4)cc13)CC2`, 2.79; to `O=C/C=C/c1ccccc1Cl`, 1.76.
`C=CCC(OC(C)=O)[C@@H]1[C@@H](N(Cc2cccc3ccccc23)C(=O)Cc2ccc(F)cc2)c2cc(OCCCO)ccc2N1C(=O)Cc1ccc2ccccc2c1` (stereo not given in full) yielded a composite z-score of 0.983.
Same read-out and setting: to `CC(=O)NCCCC[C@@H]1NC(=O)[C@@H]2C[C@H](C(=O)NCCCCCNC(=O)CS)[C@H](c3ccc(O)cc3)N2C1=O` belongs -0.46; to `C[N+](C)(C)CCCCNC(=O)[C@@H]1C[C@@H]2C(=O)N3CCC[C@H]3C(=O)N2[C@@H]1c1cccc(OCCO)c1`, 1.16; to `O=C(NCC(O)CO)[C@]1(Cc2ccccc2)N=C(c2ccc(OCCCO)cc2)O[C@@H]1c1ccccc1` (stereo not given in full), 2.27.
The same measure, in the same setting: to `COC(=O)Cn1c(C(=O)N2CCCC2)cc2c1C[C@H]1CN(C(=O)c3ccccc3)[C@@](Cc3ccccc3)(C(=O)OC)[C@@H]21` belongs 0.236.
In turn, `CCOC(=O)[C@H]1C/C=C/C[C@H](C(=O)OCC)C(=O)O[C@H]2[C@@H](OC)O[C@H](CO)[C@@H](OC(=O)Nc3ccc(Br)cc3)[C@@H]2OC1=O` came in with a composite z-score of 0.465.
Same read-out and setting: then `CO[C@@H]1COC(=O)[C@@H]2CCCN2C(=O)CC=C[C@@H](C)[C@H](OC)COC(=O)[C@@H]2CCCN2C(=O)CC=C[C@H]1C`, with -1.09; and `COCCOC(=O)N1C(=O)[C@@]2(c3cc(C#CCCO)ccc31)[C@H](c1ccc(O)cc1)N1[C@H](c3ccccc3)[C@H](c3ccccc3)OC(=O)[C@H]1[C@@H]2C(=O)Nc1nc2ccccc2s1`, with 1.46; and `COc1cc2c(cc1OC)CN(C(=O)[C@@H]1[C@H]3C(=O)O[C@H](c4ccccc4)[C@H](c4ccccc4)N3[C@H](c3ccccc3OCCO)[C@@]13C(=O)Nc1ccccc13)CC2`, with 2.07.
On the same count and under the same terms, then `COc1ccc([Si](C)(C)[C@H]2[C@H](CCO)O[C@@]3(C(=O)N(Cc4ccc(N5CCCCC5=O)cc4)c4ccccc43)[C@@H]2C)cc1`, with 1.7; and `CCCCO[C@H]1C[C@H]2C(Br)=C[C@@]1(CO)C(=O)[C@]21CO1`, with -0.755.
`CCOC(=O)C[C@H]1[C@H](OC(=O)c2ccccc2-c2ccccc2)[C@@H](NC(=O)C2CCCCC2)c2cc(OCCCO)ccc2N1C(=O)c1ccccc1` returned a composite z-score of 0.148.
In turn, `CO[C@H]1COC(=O)[C@H](C)NC(=O)CC=C[C@@H](C)[C@H](NS(=O)(=O)c2ccc(C)cc2)COC(=O)[C@@H](OCc2ccccc2)C=C[C@@H]1C` came in with a composite z-score of -0.606.
The same measure, in the same setting: then `CC(C)CNC(=O)[C@@]1(C)c2ccccc2C(=O)N(Cc2ccc(OC(F)(F)F)cc2)[C@H]1c1ccc(CO)cc1`, with -0.36; and `CC(C)C[C@@H]1NC(=O)[C@H]2C[C@@H](C(=O)NCCCCCC[N+](C)(C)C)[C@@H](c3ccc(O)cc3)N2C1=O`, with -0.111.
As for `C=CC[C@@]1(C(=O)NCC(O)CO)N=C(c2ccc(OCCCO)cc2)O[C@@H]1c1ccccc1CN=[N+]=[N-]` (stereo not given in full), the composite z-score is 0.0177.
